Compound activity (PubChem)
ALOX12 inhib: 12-hLO (ALOX12) enzyme inhibition; purified 12-hLO, xylenol orange hydroperoxide absorbance; Potency, µM (top dose mostly 57.1 µM), without a hit: at the top dose activity change, negative = inhibition, usual class: inhibitors; 0.12% of 150,000 active; P18054; note: potency is the fitted concentration of half-maximal effect; nearly all actives have a fitted effect of over 55% in size
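Hydroperoxide output read as Fe(III)-xylenol orange absorbance, 573-to-405 nm ratio, after 30 min reaction with 40 uM arachidonic acid. Enzyme: 150 nM purified human 12hLO, 15 min compound preincubation; 25 mM Hepes pH 7.0, room temperature.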
IMPase cell inh: membrane-permeable compound that blocks inositol monophosphatase; inhibition (IP1 accumulation), % at 46.1 µM; AID 901; CHO-M1 cells, IP1 accumulation, HTRF TR-FRET ratio; P97697; 120,000 tested, under 10 active; active = well fitted curve in the direction sought with a large enough effect in the signal ratio, not every such curve was filed as active; inconclusive = small, poorly fitted or top-dose-only effect, or a change in a side signal; inactive = no such curve, though single readings can be large or run the other way; the % refers to the signal ratio;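 note: cells stimulated with carbachol in lithium chloride buffer; plate controls were DMSO basal wells for no effect and reference inhibitor wells for full effect; higher means more IMPase inhibition seen as more IP1 and lower FRET ratio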
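In this qHTS, compounds (final up to 46 uM) act on CHO-M1 cells that are then activated through the M1 receptor with carbachol, in pH 7.4 buffer containing 50 mM LiCl, for 30 min. IP1 accumulation is quantified by the IP-One immunoassay.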
IMPase Li inh: membrane-permeable IMPase blocker, potentiated with lithium. CHO-M1 cells, IP1 TR-FRET (IP-One), carbachol + lithium. Potency, µM (top dose mostly 59.4 µM), without a hit: at the top dose activity, negative = IMPase inhibition, hits mostly inhibitors. 0.35% of 210,000 active;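 note: IP1 builds up when IMPase is blocked and the TR-FRET signal falls; potency is the fitted concentration of half-maximal effect; plate controls were basal vehicle for no effect and high inhibitor control for full effect; nearly all actives have a fitted effect of over 50% in size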
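Concentration–response in CHO-M1 cells, lithium-potentiated; 30 min at 37C. IP1 detected by competitive TR-FRET after 10 min lysis at RT. Hill-fitted AC50.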
HPGD block: inhibitors of human 15-hydroxyprostaglandin dehydrogenase (HPGD); P15428; purified HPGD, NADH fluorescence kinetic, PGE2 substrate; Potency, µM, for the others: at the top dose activity change, negative = inhibition, hits mostly inhibitors; 4.3% of 150,000 active; active = well fitted inhibition curve with a large enough effect, not every such curve was filed as active; inconclusive = small, poorly fitted or top-dose-only effect, or another doubt; inactive = no such curve, though single readings can be large or run the other way; note: potency is the fitted concentration of half-maximal effect
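NADH formation kinetics: reaction with 30 uM PGE2 and 1 mM NAD+ (final), 20 nM enzyme, Tris-HCl pH 8 with Tween 20, after 15 min compound preincubation at room temperature. Fluorescence change, last versus first of five reads.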
PNC assembly inh: blocks assembly of the perinucleolar compartment; PC3M PTB-GFP, PNC prevalence imaging, 16 h; hits give low values; activity change (PNC), negative = inhibition, % at 10 µM; 3.1% of 140,000 active; AID 2417;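 active = readout at or below -70, meaning at least 70% loss of cells showing the perinucleolar compartment, a nuclear body marking cancer cells; inconclusive = readout between -30 and a set limit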;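 note: plate controls were DMSO wells for no effect and camptothecin positive control wells for full effect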
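Compounds are pinned in duplicate onto adhered PC3M cells stably expressing GFP-tagged PTB and incubated 16 h at 37 C. Cells are then fixed, nuclei stained with Hoechst, and PNC-positive cells counted.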
ALOX15B inhib: inhibitors of human 15-lipoxygenase 2 (ALOX15B) | Potency, µM (series often up to 57.1 µM), inactives show top-dose activity change, negative = inhibition, actives largely listed as inhibitors | AID 881 | O15296 | 0.56% of 110,000 active | purified 15hLO-2, xylenol orange hydroperoxide absorbance; note: potency is the fitted concentration of half-maximal effect; nearly all actives have a fitted effect of over 60% in size
Target sequence (O15296 whole entry, looked up): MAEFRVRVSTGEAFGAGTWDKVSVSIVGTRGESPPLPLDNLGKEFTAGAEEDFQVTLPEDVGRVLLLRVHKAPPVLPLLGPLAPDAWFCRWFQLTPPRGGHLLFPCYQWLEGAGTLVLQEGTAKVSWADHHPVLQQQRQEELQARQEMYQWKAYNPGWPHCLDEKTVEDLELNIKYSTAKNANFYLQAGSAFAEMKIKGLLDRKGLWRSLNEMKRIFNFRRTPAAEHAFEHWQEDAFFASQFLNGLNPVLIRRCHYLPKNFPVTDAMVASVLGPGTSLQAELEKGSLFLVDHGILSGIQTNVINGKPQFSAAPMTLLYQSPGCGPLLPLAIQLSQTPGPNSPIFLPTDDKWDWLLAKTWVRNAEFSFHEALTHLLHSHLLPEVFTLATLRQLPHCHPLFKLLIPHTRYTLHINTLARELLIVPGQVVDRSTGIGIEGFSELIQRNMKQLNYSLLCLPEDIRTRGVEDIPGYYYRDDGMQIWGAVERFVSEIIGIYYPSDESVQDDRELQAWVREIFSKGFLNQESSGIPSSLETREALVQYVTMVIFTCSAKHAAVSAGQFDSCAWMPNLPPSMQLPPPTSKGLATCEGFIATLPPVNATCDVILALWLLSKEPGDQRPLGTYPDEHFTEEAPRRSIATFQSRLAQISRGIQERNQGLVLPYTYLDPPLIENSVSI
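Purified human 15hLO-2 (50 nM final) preincubated with compounds 15 min at room temperature in 25 mM Hepes pH 7.5, 0.01% Triton X-100, then 45 uM arachidonic acid added for 90 min; hydroperoxide detected via ferrous/xylenol orange, 573/405 nm absorbance ratio.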
An asterisk follows results filed as active; ? = inconclusive; · = no result shown; ! = a repeat was not active; [ ] = another dose, or the depositor's remark. Shown are actives, neighbours in structure and some others; about 5.4% of the full set was active somewhere. Unless noted, calls come from the whole dose curve; as a rule, active = well fitted curve in the direction sought with a large enough effect; inconclusive = small, poorly fitted or top-dose-only effect, or another doubt; inactive = no such curve, though single readings can be large; an effect the other way counts as inactive or inconclusive. Unless noted, % is set by controls: 0 for no effect and ±100 for the full control effect.

SMILES | ALOX12 inhib | IMPase cell inh | IMPase Li inh | HPGD block | PNC assembly inh | ALOX15B inhib
CCn1c(C)cc(/C=C2\C(=O)NC(=O)N(c3ccccc3C)C2=O)c1C | · | · | -1% | · | · | ·
O=[N+]([O-])/C=C/c1c(OCc2ccccc2)ccc2ccccc12 | -3% | 13 | 49%[38.3 µM] | 16µM* | 25 | -26%
O=C1c2ccccc2C(=O)N1SC1CCCCC1 | ? | 5 | 2%[38.3 µM] | 2.2µM* | 51 | ?
NC(N)=NC(=O)c1nc(Cl)c(N)nc1N | -3% | -1 | -1% | ? | -115* | -12%
C[C@H]1CCC[C@H](O)CCCCCc2cc(O)cc(O)c2C(=O)O1 | 0% | 6 | 3%[38.3 µM] | -3% | 4 | -3%
COP(=S)(OC)Oc1ccc(SC)c(C)c1 | -5% | · | 1% | -11% | · | -1%
CCOC(=O)c1ccc(NC(=O)c2c(O)[nH]c(=O)[nH]c2=O)cc1 | 2% | 4 | ? | 14µM* | ? | 7%
CC(N=Cc1c(O)[nH]c(=O)[nH]c1=O)c1ccccc1 (stereo unspecified) | -3% | 1 | 1%[38.3 µM] | 28µM* | -24 | -6%
CCC(C)N1C(=O)/C(=C\c2cc3c4c(c2)CCCN4CCC3)C(=O)NC1=S (stereo unspecified) | -14% | · | 7% | 22µM* | 11 | ·
CN(C(=O)Cc1ccc(Cl)c(Cl)c1)C(CN1CCCC1)c1cccc(N=C=S)c1 (stereo unspecified) | · | · | 36% | · | · | ·
COC(=O)c1c(N)n(Cc2ccc(OC)cc2)c2nc3ccccc3nc12 | -10% | 0 | 26%[38.3 µM] | ? | -82* | -15%
COc1cc(N2CCOCC2)ccc1C=C1C(=O)NC(=O)NC1=O | 1% | -6 | -1% | 32µM* | ? | ·
CC(C)(C)c1cc(C#N)cc(Br)c1OP(=O)(Oc1c(Br)cc(C#N)cc1C(C)(C)C)c1ccccc1 | 5%[11.4 µM] | · | 3% | -9% | · | -11%[11.4 µM]
CCOP(=O)(NC(C)C)Oc1ccc(SC)c(C)c1 (stereo unspecified) | -9% | · | 34% | 5.6µM* | · | -13%
COc1ccccc1CCNC1CCCC(C)C1 (stereo unspecified) | 0% | · | 4% | -6% | 16 | ·
CN(C)CCCNc1c2c(nc3ccc(Cl)cc13)CCCC2 | 0%[11.4 µM] | · | 8% | -4% | · | 10%[11.4 µM]
O=C(O)C(C(=O)O)P(=S)(S)c1ccccc1 (stereo unspecified) | -2%[11.4 µM] | · | -9% | -1% | · | -1%[11.4 µM]
N#C/C(=C\c1ccc(O)c(O)c1)C(=O)NCCCNC(=O)/C(C#N)=C/c1ccc(O)c(O)c1 | ? | 23 | 51% | 16µM* | · | -16%
Cc1cccc(N2C(=O)/C(=C/c3ccc(CN(CCC#N)S(C)(=O)=O)o3)C(=O)NC2=S)c1 | ? | 15 | 9%[38.3 µM] | 22µM* | 48 | -29%
COc1ccc2c(c1OC)CN1CCc3cc4c(cc3[C@H]1C2)OCO4 | 1%[25.6 µM] | 4[20.6 µM] | 6% | -6% | · | 10%[25.6 µM]
O=C(Oc1c(Br)cc(Br)c2cccnc12)N1CCCCC1 | · | · | 13µM* | · | · | ·
O=C(c1c[nH]c(C(=O)C(Cl)(Cl)Cl)c1)c1ccccc1Cl | -9% | 18 | -14%[38.3 µM] | 14µM* | -25 | 5%
O=c1[nH]c(=S)n(Cc2ccco2)c(O)c1C=NCc1cccs1 | -13% | 6 | -1%[38.3 µM] | 25µM* | -16 | 0%
CN(C)C(=O)Oc1ccc(Cl)c2ccccc12 | -2% | 6 | 15%[38.3 µM] | -15% | ? | -2%
CCCCCCn1c(O)c(C=NCCN2CCCCC2)c(=O)[nH]c1=O | 4% | -4 | 10%[38.3 µM] | -8% | ? | 46%
SMILES | ALOX12 inhib | IMPase cell inh | IMPase Li inh | HPGD block | PNC assembly inh | ALOX15B inhib
Cc1ccccc1N1C(=O)NC(=O)/C(=C\c2cnn(-c3ccccc3)c2)C1=O | -9% | · | 5% | 10µM* | -13 | ·
COc1ccc(N2C(=O)NC(=O)/C(=C/c3cccc(OC(=O)c4cccs4)c3)C2=O)cc1Cl | -19% | · | -3% | 32µM* | ? | ·
COc1ccc(C=O)cc1OC | -6% | · | 15% | -14% | · | -11%
COc1ccc(NC(=O)N2CCC3(CC2)OCCO3)cc1 | · | · | 5% | · | · | ·
COC(=O)C(O)(c1ccc(NC(=S)NC(=O)c2ccccc2)cc1)C(F)(F)F (stereo unspecified) | ? | 4 | 3%[38.3 µM] | -6% | -11 | 16µM*
COC(=O)[C@]1(C)CC[C@@]2(C)CC[C@@]3(C)C4=CC=C5C(=CC(=O)C(O)=C5C)[C@@]4(C)CC[C@@]3(C)C2C1 (stereo partly specified) | ? | · | 29% | 20µM* | · | 4µM*
C[C@@H]1O[C@@H](O[C@H]2C[C@@H](O)[C@]3(CO)[C@@H]4[C@@H](O)C[C@]5(C)[C@H](C6=CC(=O)OC6)CC[C@@]5(O)[C@H]4CC[C@@]3(O)C2)[C@H](O)[C@H](O)[C@@H]1O | -3% | · | · | · | · | -6%
C=C(C)[C@H]1CN[C@H](C(=O)O)[C@H]1CC(=O)O | 0%[0.00818 µM] | · | 6% | 16µM*! | · | -1%[0.0915 µM]
COc1ccc(-c2nc3ccccc3c(=O)n2-c2ccc(OC)cc2)cc1 | · | · | 15% | · | · | ·
Cc1nn(CCC#N)c2c1P(=S)(N1CCCC1)OC(c1ccc(F)cc1)=N2 (stereo unspecified) | -13% | 2 | -6%[38.3 µM] | 20µM* | -2 | 3%
Cc1cc(N2CCCCC2)ccc1C=C1C(=O)N(C)C(=S)N(C)C1=O | -4% | · | 2% | 14µM* | 5 | ·
Nc1cc(Cl)ccc1O | 20µM* | · | 9% | 10µM* | · | -2%
COC(=O)C(O)(c1ccc(NC(=O)Oc2ccccc2)cc1)C(F)(F)F (stereo unspecified) | 2% | · | 2% | -1% | 18 | ·
Cn1c(=O)n(CC(=O)N2CCC3(CC2)OCCO3)c(=O)c2ccccc21 | 1% | -3 | 21%[38.3 µM] | -19% | 60 | -3%
COP(=S)(OC)SCn1nnc2ccccc2c1=O | -29% | · | 2% | 28µM* | · | -7%
CCN(CC)c1ccc(NC(=O)c2cccc(C)c2)cc1S(=O)(=O)Nc1ccccc1OC | 0% | · | 4% | 13µM* | ? | ·
Oc1ccc(Cl)cc1Sc1cc(Cl)ccc1O | -28%[11.4 µM] | · | -5% | 2.5µM* | · | 16µM*
c1ccc(-c2nc(N3CCOCC3)s[n+]2-c2ccccc2)cc1 | 1% | · | -5% | 10µM* | 64 | ·
Cc1cc(/C=C2\C(=O)NC(=O)N(Cc3ccccc3)C2=O)c(C)n1-c1ccc(Cl)c(C(=O)O)c1 | -19% | · | 1% | 18µM* | -2 | ·
O=c1c2ccccc2[se]n1-c1ccccc1 | 3.2µM* | 2 | 2% | 0.63µM* | 36 | 0.63µM*
Cc1ccc(OCC(=O)N2CCN(C)CC2)c(Br)c1 | 4% | 11 | 5%[38.3 µM] | 9% | -11 | 2%
CCC(C)N1C(=O)/C(=C\c2ccc(N3CCCCCC3)cc2)C(=O)NC1=S (stereo unspecified) | -8% | · | -2% | 20µM* | -12 | ·
